# Data: the supplement of paper PMC8728848
# This excerpt belongs to a sample that is enriched for the strongest signals.
# Assays:
# Assay in all cases: glycan array binding signal (z-score within array); higher = stronger binding
# [1] = tested on: Neu5Ac(a2-8)Neu5Ac(a2-8)Neu5Ac(a2-8)Neu5Ac(a2-3)[GalNAc(b1-4)]Gal(b1-4)Glc; conditions: glycan notation: IUPAC condensed, linker removed
# Outline: (§1)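 The binding signal is a Z-score computed within each array. Data were drawn from 3228 arrays in the Consortium for Functional Glycomics database, restricted to those with a known protein sequence. Scores were averaged over arrays of the same protein sequence at different concentrations or buffers, and over linkers, and negative values can be taken as non-binding.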
# Neu5Gc(a2-6)GalNAc = conditions: glycan notation: IUPAC condensed, linker removed
# Outline: as §1
# [2] = tested on: Neu5Ac(a2-8)Neu5Ac(a2-8)Neu5Ac; conditions: glycan notation: IUPAC condensed, linker removed; mutation: D138V, E140I
# Outline: as §1
# Neu5Ac(b2-6)GalNAc = conditions: glycan notation: IUPAC condensed, linker removed
# Outline: as §1
# [3] = tested on: Neu5Ac9Ac(a2-3)Gal(b1-4)GlcNAc; conditions: glycan notation: IUPAC condensed, linker removed; mutation: R125K
# Outline: as §1
# [4] = tested on: Neu5Gc(a2-3)Gal(b1-3)[Fuc(a1-4)]GlcNAc; conditions: glycan notation: IUPAC condensed, linker removed; mutation: R125K
# Outline: as §1
# [5] = tested on: Neu5Gc(a2-3)Gal(b1-4)GlcNAc(b1-3)Gal(b1-4)GlcNAc(b1-2)Man(a1-3)[Neu5Gc(a2-3)Gal(b1-4)GlcNAc(b1-3)Gal(b1-4)GlcNAc(b1-2)Man(a1-6)]Man(b1-4)GlcNAc(b1-4)GlcNAc; conditions: glycan notation: IUPAC condensed, linker removed
# Outline: as §1
# [6] = tested on: Neu5Gc(a2-3)Gal(b1-4)GlcNAc; conditions: glycan notation: IUPAC condensed, linker removed
# Outline: as §1
# Neu5Gc(a2-3)Gal(b1-4)Glc = conditions: glycan notation: IUPAC condensed, linker removed
# Outline: as §1
# [7] = tested on: Neu5Gc(a2-8)Neu5Gc(a2-3)Gal(b1-4)GlcNAc; conditions: glycan notation: IUPAC condensed, linker removed; mutation: R125K
# Outline: as §1
# [8] = tested on: Neu5Ac9Ac(a2-6)Gal(b1-4)GlcNAc; conditions: glycan notation: IUPAC condensed, linker removed
# Outline: as §1
# [9] = tested on: Neu5Gc(a2-3)Gal(b1-4)[Fuc(a1-3)]GlcNAc; conditions: glycan notation: IUPAC condensed, linker removed
# Outline: as §1
# [10] = tested on: Neu5Gc(b2-6)Gal(b1-4)GlcNAc; conditions: glycan notation: IUPAC condensed, linker removed
# Outline: as §1
# C3b (Homo sapiens), P01024, sequence (P01024 23-667): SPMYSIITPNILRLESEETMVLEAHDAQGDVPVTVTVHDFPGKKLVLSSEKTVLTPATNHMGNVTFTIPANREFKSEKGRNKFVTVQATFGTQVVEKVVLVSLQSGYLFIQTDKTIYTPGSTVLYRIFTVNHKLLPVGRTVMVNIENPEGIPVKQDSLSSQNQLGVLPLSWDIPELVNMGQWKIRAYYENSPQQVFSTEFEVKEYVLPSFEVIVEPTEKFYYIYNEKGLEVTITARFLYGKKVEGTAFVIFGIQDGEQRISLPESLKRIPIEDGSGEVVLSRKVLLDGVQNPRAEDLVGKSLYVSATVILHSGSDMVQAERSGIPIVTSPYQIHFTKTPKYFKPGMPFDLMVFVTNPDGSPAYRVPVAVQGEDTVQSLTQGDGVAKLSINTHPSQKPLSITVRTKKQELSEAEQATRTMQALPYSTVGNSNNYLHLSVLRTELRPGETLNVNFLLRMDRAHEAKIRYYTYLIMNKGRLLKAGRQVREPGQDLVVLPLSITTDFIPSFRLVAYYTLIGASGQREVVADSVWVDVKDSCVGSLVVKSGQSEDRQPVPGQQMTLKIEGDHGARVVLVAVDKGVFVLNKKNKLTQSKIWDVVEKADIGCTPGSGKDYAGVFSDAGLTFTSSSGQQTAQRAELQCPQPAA
# 6RG (Lolium perenne), B9U140, sequence (B9U140 entry or part of it): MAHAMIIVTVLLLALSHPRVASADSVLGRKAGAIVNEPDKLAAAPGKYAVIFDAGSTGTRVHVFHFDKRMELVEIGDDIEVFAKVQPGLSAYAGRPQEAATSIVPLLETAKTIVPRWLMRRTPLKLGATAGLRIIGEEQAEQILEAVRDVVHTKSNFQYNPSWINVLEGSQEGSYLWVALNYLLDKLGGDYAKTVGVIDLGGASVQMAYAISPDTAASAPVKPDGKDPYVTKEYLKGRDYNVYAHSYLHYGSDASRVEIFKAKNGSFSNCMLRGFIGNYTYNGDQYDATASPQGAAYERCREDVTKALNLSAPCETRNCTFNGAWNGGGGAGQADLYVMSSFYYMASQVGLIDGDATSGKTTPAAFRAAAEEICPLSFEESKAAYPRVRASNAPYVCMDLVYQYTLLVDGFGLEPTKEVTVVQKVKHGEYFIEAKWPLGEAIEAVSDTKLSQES
# Avaren (Actinomycete K97), sequence (chain, as listed by the source): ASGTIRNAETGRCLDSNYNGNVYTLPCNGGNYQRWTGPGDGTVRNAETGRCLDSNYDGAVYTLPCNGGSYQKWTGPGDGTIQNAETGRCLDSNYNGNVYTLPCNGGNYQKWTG
# SRLC (Mus musculus), Q8VIF6, sequence (Q8VIF6 other isoform, or with tags, fused parts or gaps): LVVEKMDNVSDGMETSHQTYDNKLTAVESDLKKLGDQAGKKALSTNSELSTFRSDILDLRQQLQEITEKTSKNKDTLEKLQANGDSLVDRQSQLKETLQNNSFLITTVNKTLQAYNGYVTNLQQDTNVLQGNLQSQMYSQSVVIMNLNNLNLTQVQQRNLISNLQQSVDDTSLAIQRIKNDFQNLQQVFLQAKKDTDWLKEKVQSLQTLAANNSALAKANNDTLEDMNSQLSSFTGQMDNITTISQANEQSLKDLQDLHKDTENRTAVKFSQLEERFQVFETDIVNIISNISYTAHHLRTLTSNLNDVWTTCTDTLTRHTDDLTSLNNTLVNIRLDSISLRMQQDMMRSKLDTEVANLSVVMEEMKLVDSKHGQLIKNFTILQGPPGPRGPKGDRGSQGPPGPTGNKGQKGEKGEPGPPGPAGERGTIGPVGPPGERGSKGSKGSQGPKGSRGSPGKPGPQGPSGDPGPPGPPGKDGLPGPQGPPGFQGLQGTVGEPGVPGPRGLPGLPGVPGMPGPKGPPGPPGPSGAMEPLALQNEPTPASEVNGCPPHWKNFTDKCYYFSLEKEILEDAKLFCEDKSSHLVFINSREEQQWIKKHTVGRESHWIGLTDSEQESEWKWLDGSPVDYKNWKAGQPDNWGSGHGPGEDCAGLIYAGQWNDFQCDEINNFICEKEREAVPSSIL
# Aggrecan (Rattus norvegicus), NP_071526, sequence (chain, as listed by the source): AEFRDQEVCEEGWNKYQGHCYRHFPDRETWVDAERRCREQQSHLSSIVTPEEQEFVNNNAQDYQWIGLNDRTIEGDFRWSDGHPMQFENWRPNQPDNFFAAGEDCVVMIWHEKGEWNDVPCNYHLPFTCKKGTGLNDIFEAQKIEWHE
# PILRb (Mus musculus), Q2YSF2, sequence (Q2YSF2 entry or part of it): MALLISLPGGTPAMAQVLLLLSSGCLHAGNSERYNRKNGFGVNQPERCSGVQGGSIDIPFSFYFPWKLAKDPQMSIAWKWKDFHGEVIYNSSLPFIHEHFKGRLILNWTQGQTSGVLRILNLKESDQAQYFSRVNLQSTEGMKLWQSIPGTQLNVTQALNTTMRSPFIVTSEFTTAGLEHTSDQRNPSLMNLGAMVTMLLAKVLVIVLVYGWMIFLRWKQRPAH
# 6RG (Lolium perenne), sequence (chain, as listed by the source): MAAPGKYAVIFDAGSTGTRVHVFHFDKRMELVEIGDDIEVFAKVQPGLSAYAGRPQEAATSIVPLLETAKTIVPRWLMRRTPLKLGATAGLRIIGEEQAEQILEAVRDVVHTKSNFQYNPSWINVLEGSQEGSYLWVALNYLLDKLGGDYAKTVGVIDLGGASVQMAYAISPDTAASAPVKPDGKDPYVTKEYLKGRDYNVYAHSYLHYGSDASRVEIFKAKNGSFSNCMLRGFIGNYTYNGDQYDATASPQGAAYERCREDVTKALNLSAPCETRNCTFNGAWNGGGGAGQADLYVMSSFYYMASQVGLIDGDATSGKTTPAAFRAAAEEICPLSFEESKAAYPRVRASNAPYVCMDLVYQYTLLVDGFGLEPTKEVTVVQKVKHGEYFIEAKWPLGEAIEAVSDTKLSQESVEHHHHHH
# CHT (Homo sapiens), sequence (chain, as listed by the source): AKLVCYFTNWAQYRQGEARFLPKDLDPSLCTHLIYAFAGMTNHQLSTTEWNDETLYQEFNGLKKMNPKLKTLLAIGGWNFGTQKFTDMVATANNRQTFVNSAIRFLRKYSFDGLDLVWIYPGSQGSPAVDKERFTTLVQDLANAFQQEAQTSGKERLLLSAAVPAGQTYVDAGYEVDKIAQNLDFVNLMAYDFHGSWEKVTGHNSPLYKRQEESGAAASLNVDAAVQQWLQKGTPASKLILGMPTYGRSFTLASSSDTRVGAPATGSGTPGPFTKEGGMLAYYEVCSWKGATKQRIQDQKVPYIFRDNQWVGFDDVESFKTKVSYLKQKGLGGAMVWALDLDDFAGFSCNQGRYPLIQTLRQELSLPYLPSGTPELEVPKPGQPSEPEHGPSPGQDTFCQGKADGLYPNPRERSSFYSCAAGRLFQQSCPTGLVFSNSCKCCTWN
# Neurocan (Homo sapiens), O14594, sequence (O14594 other isoform, or with tags, fused parts or gaps): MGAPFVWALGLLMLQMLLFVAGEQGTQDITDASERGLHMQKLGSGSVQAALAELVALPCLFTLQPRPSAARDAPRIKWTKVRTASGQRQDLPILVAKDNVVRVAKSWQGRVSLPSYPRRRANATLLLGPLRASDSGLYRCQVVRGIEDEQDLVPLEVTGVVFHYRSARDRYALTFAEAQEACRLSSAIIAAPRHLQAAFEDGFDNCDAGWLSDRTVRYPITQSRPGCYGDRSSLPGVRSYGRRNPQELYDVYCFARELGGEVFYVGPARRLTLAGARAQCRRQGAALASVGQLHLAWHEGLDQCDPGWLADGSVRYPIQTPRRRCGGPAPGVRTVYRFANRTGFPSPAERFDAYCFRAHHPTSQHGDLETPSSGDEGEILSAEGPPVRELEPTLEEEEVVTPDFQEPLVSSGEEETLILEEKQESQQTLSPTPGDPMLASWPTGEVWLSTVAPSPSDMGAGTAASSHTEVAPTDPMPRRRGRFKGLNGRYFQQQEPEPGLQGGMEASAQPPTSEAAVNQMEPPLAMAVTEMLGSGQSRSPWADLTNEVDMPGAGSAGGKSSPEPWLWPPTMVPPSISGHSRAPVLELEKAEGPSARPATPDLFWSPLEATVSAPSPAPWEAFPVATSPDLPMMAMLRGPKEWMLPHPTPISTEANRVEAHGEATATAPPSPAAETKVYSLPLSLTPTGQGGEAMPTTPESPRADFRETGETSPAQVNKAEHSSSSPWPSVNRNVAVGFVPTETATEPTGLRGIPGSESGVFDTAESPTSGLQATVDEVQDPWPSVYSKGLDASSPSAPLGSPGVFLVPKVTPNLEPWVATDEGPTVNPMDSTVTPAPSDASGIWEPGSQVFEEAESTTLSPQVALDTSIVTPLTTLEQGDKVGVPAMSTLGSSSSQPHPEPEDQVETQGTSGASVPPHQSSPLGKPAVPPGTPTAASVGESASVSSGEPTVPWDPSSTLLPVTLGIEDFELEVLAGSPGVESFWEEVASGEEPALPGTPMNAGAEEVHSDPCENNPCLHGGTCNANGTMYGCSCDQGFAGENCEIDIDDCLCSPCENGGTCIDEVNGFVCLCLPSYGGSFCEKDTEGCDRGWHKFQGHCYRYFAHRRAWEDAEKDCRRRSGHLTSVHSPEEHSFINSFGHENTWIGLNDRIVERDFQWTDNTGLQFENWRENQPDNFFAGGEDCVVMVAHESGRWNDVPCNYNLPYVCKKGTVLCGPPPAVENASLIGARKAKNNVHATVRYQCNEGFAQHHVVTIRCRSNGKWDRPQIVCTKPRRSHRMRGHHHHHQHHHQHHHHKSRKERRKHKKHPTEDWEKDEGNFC
substance,measurement,setting,value
"C3b (Homo sapiens), P01024",glycan array binding signal (z-score),[1],-0.102
same,glycan array binding signal (z-score),Neu5Gc(a2-6)GalNAc,-0.982
CHT (Homo sapiens),glycan array binding signal (z-score),[2],-0.166
Avaren (Actinomycete K97),glycan array binding signal (z-score),Neu5Ac(b2-6)GalNAc,-0.14
"Siglec-8 (Homo sapiens), Q9NYZ4",glycan array binding signal (z-score),[3],-0.109
same,glycan array binding signal (z-score),[4],-0.465
same,glycan array binding signal (z-score),[5],0.025
same,glycan array binding signal (z-score),[6]; mutation: R125K,-0.109
same,glycan array binding signal (z-score),Neu5Gc(a2-3)Gal(b1-4)Glc,-0.088
same,glycan array binding signal (z-score),[7],-0.526
"6RG (Lolium perenne), B9U140",glycan array binding signal (z-score),[8],2.52
MpAFP RI GFP (Marinomonas primoryensis),glycan array binding signal (z-score),[8],-0.772
"Neurocan (Homo sapiens), O14594",glycan array binding signal (z-score),[6],-0.18
"SRLC (Mus musculus), Q8VIF6",glycan array binding signal (z-score),Neu5Gc(a2-3)Gal(b1-4)Glc,-0.188
"Aggrecan (Rattus norvegicus), NP_071526",glycan array binding signal (z-score),[9],-0.152
6RG (Lolium perenne),glycan array binding signal (z-score),Neu5Gc(a2-6)GalNAc,-0.128
"PILRb (Mus musculus), Q2YSF2",glycan array binding signal (z-score),[10],-0.093
